# Autofluor counter – flagged as autofluorescent in microsphere protease counterscreen; compound autofluorescence counterscreen, microsphere flow cytometry; active compounds read high; fluorescence intensity (concentration not given with the values); 3.1% of 360,000 active; in the data active means fluorescence intensity above about 16000; inconclusive means no clear call, values can overlap the other calls
# VHR inh abs – DUSP3 (human) phosphatase inhibition; inhibition, % at 13.3 µM; 0.52% of 290,000 active; AID 1654; recombinant VHR phosphatase, pNPP absorbance; P51452; in the data active means inhibition above about 50%
# Target sequence (P51452 whole entry, looked up): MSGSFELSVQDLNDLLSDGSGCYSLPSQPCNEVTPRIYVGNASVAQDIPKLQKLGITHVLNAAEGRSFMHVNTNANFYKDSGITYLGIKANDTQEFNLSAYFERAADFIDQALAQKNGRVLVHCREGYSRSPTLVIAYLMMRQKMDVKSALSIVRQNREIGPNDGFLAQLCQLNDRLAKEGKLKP
# BoNT A protease – blocks Botulinum neurotoxin A light chain protease | multiplex microsphere protease substrate cleavage, flow cytometry | inhibition, % at 10 µM | 0.17% of 360,000 active; further: plate controls were buffer without enzyme for full effect and enzyme alone for no effect
# Anthrax LF inh2 – anthrax lethal factor protease inhibition; P15917; multiplex microsphere protease cleavage assay, LF; inhibition, % at 10 µM; 0.12% of 360,000 active; further: plate controls were buffer without enzyme for full effect and enzyme alone for no effect
# BoNT F protease – blocks Botulinum neurotoxin F light chain protease. AID 588497. inhibition, % at 10 µM. 0.22% of 360,000 active. Multiplex microsphere protease cleavage assay, flow cytometry; in the data active means inhibition above about 35%, passing the limit was not always enough; inconclusive means no clear call, values can overlap the other calls; further: plate controls were buffer without enzyme for full effect and enzyme alone for no effect
# MazF activator – MazEF (E. coli) toxin RNase activation; P0AE70; FAM/BHQ RNA-DNA oligo cleavage fluorescence, 5 h; activation, % at 20 µM; 0.32% of 350,000 active; in the data active means activation above about 50%
# Target sequence (P0AE70 whole entry, looked up): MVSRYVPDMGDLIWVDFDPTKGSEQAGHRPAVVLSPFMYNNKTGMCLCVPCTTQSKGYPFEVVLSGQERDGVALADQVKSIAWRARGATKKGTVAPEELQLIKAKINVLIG
# * = called active by the depositor; ? = inconclusive; · = not tested or not shown; ! = not confirmed by another sample. The list is not random: actives were taken first. Their share in the collection is about 4%. Unless noted, no stated cut-off is given here; in the data, active means inhibition above about 30%; inconclusive means no clear call, values can overlap the other calls; inactive means below that.
SMILES,Autofluor counter,VHR inh abs,BoNT A protease,Anthrax LF inh2,BoNT F protease,MazF activator
CC(=O)Nc1ccc(-c2cn3c(n2)SCC3)cc1,4127,24,-2,3,-12,-28
COc1cc2c(cc1NC(=O)COc1ccccc1OC)oc1ccccc12,20273*,-22,1,-1,0,-4
Cc1cc(=O)oc(C)c1C(=O)NCc1ccccn1,20680*,11,-2,-1,-1,-2
O=C(c1ccc([N+](=O)[O-])cc1)N(Cc1ccc(Cl)cc1)N1C(=O)CCCC1=O,17414*,8,-5,-2,-6,7
CS(=O)(=O)N(CC(=O)O)c1ccc(Oc2ccccc2)cc1,20680*,-4,0,-4,0,7
O=C(Cc1c(F)cccc1Cl)NCCN1CCOCC1,4187,-10,1,-2,5,5
CCOC(=O)C(Oc1ccc2c(-c3ccc(OC)cc3)cc(=O)oc2c1C)c1ccccc1 (stereo not drawn),22308*,25,?,-2,-4,5
O=C(Nc1nnc(-c2ccccc2Cl)s1)C1CCN(S(=O)(=O)c2ccc(Cl)cc2)CC1,2298,26,1,1,2,-18
CCCS(=O)(=O)N1CCC(C(=O)NCc2cccnc2)CC1,2853,-4,0,-2,-2,3
CCCCCn1c(=O)c(C(=O)c2ccccc2)nc2ccccc21,18403*,15,?,-12,3,4
COc1cc(NC(=S)NC(=O)c2ccccc2F)ccc1NC(=O)c1cccs1,3148,-7,0,-5,2,-1
CC(=O)Nc1c(F)cc(Br)cc1F,3388,22,?,-5,?,-15
CC[C@]12c3[nH]c4ccc(OC)cc4c3CCN1C(=O)C(CC(=O)NCCCOC)C[C@@H]2C(=O)N1CCN(C(=O)C2CC2)CC1 (stereo partly drawn),3579,·,0,-7,-15,75*
c1cnc(N2CCN(c3ncnc4c3oc3ccccc34)CC2)nc1,·,12,·,·,·,·
O=C(NCCNC(=O)c1ccccc1)c1ccccc1,4755,13,1,1,3,8
C=CCn1c(CCNC(=O)c2cccs2)nnc1SCC(=O)c1cccc([N+](=O)[O-])c1,14951,-8,4,0,5,-2
CCN(CC)c1ccc(NC(=O)Cn2c(C(C)NC(=O)c3ccc(C)cc3)nc3ccccc32)cc1 (stereo not drawn),5490,8,-1,-3,-3,-25
O=S(=O)(N/N=C/c1cn(Cc2ccccc2)c2ccccc12)c1ccccc1,22504*,28,2,-2,5,-4
CC(C)Oc1ccc(C(CC(=O)NCc2ccco2)c2ccccc2)cc1 (stereo not drawn),16645*,8,-1,-1,-3,-4
Cc1ccc(N(C(C)C(=O)N2CCCCC2)S(C)(=O)=O)cc1C (stereo not drawn),22154*,27,2,2,4,6
COC(=O)c1cc(CNC(=O)c2ccc(S(=O)(=O)N(C)c3ccccc3)cc2)ccc1OC,3923,·,1,-5,5,4
CC(C)(C)c1ccc(C(=O)NC(Cc2ccccc2)C(=O)O)cc1 (stereo not drawn),22268*,15,-1,-2,-2,·
CCNc1nc(N)nc(Oc2ccc(OCCOc3ccccc3)nn2)n1,17908*,16,-5,-4,-12,9
CN(C)S(=O)(=O)c1cccc(NC(=O)CCNC(=O)Nc2ccccc2)c1,8624,·,0,9,-2,2
COc1ccc2cc(C(=O)NCc3ccco3)c(=Nc3ccc(C(=O)O)cc3)oc2c1,4196,11,-1,2,-3,-3
SMILES,Autofluor counter,VHR inh abs,BoNT A protease,Anthrax LF inh2,BoNT F protease,MazF activator
Cc1ccc(C)c(Cn2cnc3c(nnn3-c3ccc(F)cc3)c2=O)c1,16844*,24,-1,1,0,-30
O=C(NC1CCCCC1)C(c1ccccc1F)N(Cc1ccco1)C(=O)Cn1nnc2ccccc21 (stereo not drawn),3196,5,-1,-3,-9,1
CCS(=O)(=O)c1nc(S(=O)(=O)c2ccc(Cl)cc2)c(N2CCC(C(N)=O)CC2)s1,6071,56*,-1,0,-12,9
CN(c1ccc([N+](=O)[O-])cc1C(=O)Nc1ccccc1)C1CCCCC1,21198*,18,3,-4,4,-5
CCOC(=O)c1nn(-c2ccc(C)cc2)c(=O)cc1OCC(=O)Nc1cccc(OC)c1,·,·,·,·,·,8
Cc1ccccc1Cn1ccc(NC(=O)c2nn(C)cc2[N+](=O)[O-])n1,2055,0,-1,-1,-11,-5
Cc1ccc(S(=O)(=O)C(C#N)c2nc3ccccc3nc2N2CC(C)OC(C)C2)cc1C (stereo not drawn),17403*,13,0,3,-4,1
O=c1[nH]cccc1-c1nc2ccccc2n1Cc1cccc(Cl)c1,4055,31,-1,-5,2,-20
Cc1cccc(-n2c(/C=C/c3ccc([N+](=O)[O-])o3)nc3ccccc3c2=O)c1,10243,-5,16,11,5,90*
Cc1ccc(NC(=O)CSc2nc3ccccc3c3nc4ccccc4n23)cc1,19179*,12,0,0,1,27
CCCCCn1c(N)c(-c2nc3ccccc3s2)c2c([N+](=O)[O-])nn(CC)c(=O)c21,17846*,27,-8,-19,-13,2
Cc1cc(C(=O)NCCC2=CCCCC2)no1,25954*,1,-9,-8,-10,10
Cc1c(CCC(=O)O)c(=O)oc2cc(OCc3cccc(Cl)c3)ccc12,3151,36,0,4,40*,-9
O=C1CC(C(=O)N(CC2CCCO2)C(C(=O)NC2CCCCC2)c2ccncc2)CS1 (stereo not drawn),9682,22,2,2,16,2
COc1ccccc1C(=O)NCCCn1cc(Br)c(C)n1,18046*,-4,?,3,-3,5
Cc1cc(NC(=O)c2c(F)cccc2Cl)n(-c2nc3ccccc3[nH]2)n1,2956,0,0,0,-4,-6
COc1ccc(N2C(=O)CC2(C#N)c2ccc(OCc3ccccc3)cc2)cc1 (stereo not drawn),9145,-11,0,-3,-1,3
COC(=O)/C=c1/sc2n(c1=O)CCN=2,4418,3,1,-3,18,4
COc1ccc(-c2cnn3c(N)c(S(=O)(=O)c4ccccc4)cnc23)cc1,20604*,7,-1,-3,-2,-7
CC1C(c2ccccc2)C(C#N)(C#N)C2(C#N)C(=O)NC1(N)C2C (stereo not drawn),37669*,12,-29,-10,-50,0
COc1cccc(-c2csc(N3CCN(C(=S)Nc4ccccc4)CC3)n2)c1,10311,18,-2,-3,-12,3
O=C(NC1=C(NC2CCS(=O)(=O)C2)C(=O)c2ccccc2C1=O)c1ccccc1 (stereo not drawn),4584,8,-1,-8,-6,12
O=C1Nc2ccccc2/C1=C\c1cccn1-c1ccc(OC(F)(F)F)cc1,24253*,7,-2,-5,-6,-1
CC(C)(C)OC(=O)CNC(=O)c1[nH]cnc1C(=O)NC1CCNCC1,3985,·,0,-8,-7,3
NC(=O)C1(c2ccccc2)CCOCC1,4742,0,-1,2,1,9
CCOC(=O)C1CCCN(C(=O)c2cc3c(C)nc4ccccc4c3o2)C1 (stereo not drawn),22194*,1,0,1,3,9

# Screening results: PubChem BioAssay, several laboratories
